# Laboratory results: PubChem BioAssay (NCI)
# The panel holds about 83,000 compounds, 20% with a hit somewhere; the sample as a whole holds those more often.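 Results are percent growth after 48 hours of single-concentration exposure. 100 means growth as in untreated cells, lower positive values show inhibition; negative values down to -100 show cell death.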 Unmarked numbers belong to inactive results. The source made the active and inactive calls.
# System: EKVX NSCLC
# Experiment: NCI-60 one-dose screen, 48 h (100 = growth as untreated, 0 = no growth, -100 = all killed)
# Conditions: 10 µM unless noted
# Method: Growth inhibition of the EKVX human Non-Small Cell Lung tumor cell line is measured as a screen for anti-cancer activity. Cells are grown in 96 well plates and exposed to the test compound for 48 hours. Compounds are tested at a single concentration, which is 10^-5 M for most compounds. The reported endpoint is percent growth (GI% or GIPRCNT), where numbers from 0 - 100% represent growth inhibition, and numbers from -100% - 0 represent cell death. For example, a value of 40 represents 60% growth inhibition. A value of 0 means no net growth occurred over the course of the experiment. A value of -40 indicates 40% of cells at the beginning of the experiment died by the end of the experiment. A value of -100 means all cells are dead at the end of the experiment.
# NCI-60 Human Tumor Cell Lines Screen was performed using the standard one-dose NCI protocol, which is described in more detail at https://dtp.cancer.gov/discovery_development/nci-60/default.htm.
# Compounds with GIPRCNT values below 10 were considered active. Activity score was based on GIPRCNT using the following formula: […]
# Score is 0 for GIPRCNT values of 100 or above, 50 for GIPRCNT values of 0, and 100 for GIPRCNT values of -100.
row,Structure (SMILES),growth
1,C/C(=C\c1csc(C)n1)[C@@H]1C[C@@H]2O[C@]2(C)CCC[C@H](C)[C@H](O)[C@@H](C)C(=O)C(C)(C)[C@@H](O)CC(=O)N1,-25.6% (active)
2,NC(=O)c1cccc(N2Cc3ccccc3OC3=C2C(=O)c2c(O)ccc(O)c2C3=O)c1,-0.27% (active)
3,CC1Cc2c(N(C)C)ncnc2N(C)c2ccc(O)cc21 (stereo not given),71.3%
4,CN1CCN(CCCOc2ccc3nc(Nc4ccc(C(F)(F)F)c(Cl)c4)ccc3c2)CC1,38.7%
5,O=C1CCCCN1CCCCC#Cc1ccccc1C#Cc1ccc([N+](=O)[O-])cc1,74.8%
6,CC(=O)/C=C/c1cc2cc(Cl)ccc2[nH]c1=O,89.3%
7,CCN(CC)CCSc1c2ccc(Cl)cc2nc2ccc(OC)cc12,97.1%
8,CCC(c1ccc(OC)cc1)C(CC)c1ccc(O)c(CN2CCCC2)c1 (stereo not given),11.3%
9,Nc1ccccc1C#C/C=C\C#Cc1cccc(O)c1,71.8%
10,O=C(Nc1ccc(F)cc1)c1cc([N+](=O)[O-])ccc1O,77%
11,O=S(=O)(NCCNc1cc(-c2cn(-c3ccccc3)nc2-c2ccccc2)ccn1)c1ccc(F)cc1,71.3%
12,Cc1oc2ncnc(Nc3ccccc3)c2c1C(=O)NCCO,97.6%
13,N#Cc1c(NC(=O)c2ccc([N+](=O)[O-])o2)[n+]([O-])c2cc(F)c(F)cc2[n+]1[O-],149%
14,O=C1CCC(=O)N1Cc1ccccc1,97.3%
15,O=C(Cc1n[nH]c(=O)c2ccccc12)OCc1c(Cl)cccc1Cl,154%
16,C=C1C(=O)O[C@H]2[C@H]1CC/C(Cn1cc(-c3ccsc3)nn1)=C\CC[C@@]1(C)O[C@@H]21,-80.3% (active)
17,CCN1C(=O)N(CC)C2C1NN=c1s/c(=C\c3cccc(F)c3)c(=O)n12 (stereo not given),64.3%
18,CC/C=C\C/C=C\C[C@H](O)C/C=C1/C(=O)C=C[C@H]1C/C=C\CCC(=O)OC,39% [8.25 µM]
19,CSc1nc(-c2cc3ccccc3o2)cc(-c2ccc(Cl)cc2)c1C#N,73.7%
20,CCOP(=O)(CCN1CCN(CCCCCOc2cc3c(cc2OC)C(=O)N2CCC[C@H]2C=N3)CC1)OCC,98.2%

row,Structure (SMILES),growth
1,CC1Cc2c(N(C)C)ncnc2N(C)c2ccc(Cl)cc21 (stereo not given),29.3%
2,O=S(=O)(NCCCNc1cc(-c2cn(-c3ccccc3)nc2-c2cccc(O)c2)ccn1)c1ccc(C(F)(F)F)cc1,40.8%
3,CC1(C)OC2COC3(C(=O)O)OC(C)(C)OC3C2O1 (stereo not given),97%
4,O=C(c1c[nH]c2ccccc12)C(Sc1nc2ccccc2c(=O)[nH]1)c1ccccc1 (stereo not given),91.2%
5,CCCCCCCCCN1C(=O)/C(=c2\sc3n(c2=O)C2C(NN=3)N(CC)C(=O)N2CC)c2ccccc21 (stereo not given),69.1%
6,COc1cc(-n2nc(C(=O)Nc3ccc(C(=O)O)cc3)nc2-c2ccccc2)cc(OC)c1OC,53%
7,CCCCCCCCCCC/C=C\C[C@H](O)C/C=C1/C(=O)C=C[C@@H]1C/C=C\CCCC(=O)OC,1.38% (active)
8,CCCC1OC(c2ccc(C(C)C)cc2)OCC1CC (stereo not given),101%
9,CC(=O)Nc1ccc2c(c1)/C(=C\C=C/c1ccc([N+](C)(C)C)cc1)c1ccccc1-2,57.7%
10,Cc1oc2nc[nH]c(=O)c2c1C(=O)/C=C/c1ccc(Cl)cc1Cl,117%
11,c1ccc2c(c1)Oc1ccccc1C2C1c2ccccc2Oc2ccccc21,84.9%
12,Cc1oc2nc[nH]c(=O)c2c1C(=O)/C=C/c1ccc(Cl)cc1,62%
13,CCCS(=O)(=O)c1nc(NC2CC2)cc(-c2ccc3c(ccn3C3CC(C)(C)NC(C)(C)C3)c2)n1,22.6%
14,COc1ccc(NC(=O)/N=c2\oc3c(OC)cccc3cc2-c2cc3ccccc3[nH]2)cc1,72.3%
15,O=C(/C=C/CN1CCOCC1)Nc1cc2c(Nc3cccc(Cl)c3F)ncnc2cc1OCCOC(F)F,29.5%
16,CC(C)N(Cc1ccc(CN(C(=O)CCl)C(C)C)cc1)C(=O)CCl,82.6%
17,COc1ccc(Cl)cc1NC(N)=S,105%
18,C#CCC1(c2ccc(F)c(F)c2)NS(=O)(=O)c2ccccc21 (stereo not given),103%
19,Nc1nn2cc(-c3ccc(Cl)s3)nc2c2ccccc12,86.7%
20,ClC1=C(Cl)C(Cl)=C(Cl)C1=Cc1ccc(Cl)cc1Cl,-19.8% (active)
